Measured values taken from PubChem BioAssay (Tox21).
Values joined by “and” are separate entries in the source; they are usually repeats but may differ in a detail not shown here. Equal entries are not always repeated. Records with an inconclusive call do not appear. Entries that show only a call come without a potency. More than one record can exist for a structure, and the calls need not agree. Active and inactive are the calls of the source. Calls follow the shape of the dose curve; as a rule, active = well fitted cell-killing curve with a large enough effect in the repeat runs; inconclusive = weak or mixed curves, or effect the other way; inactive = no such curve, though single readings can be large or run the other way.

Assay: qHTS assay to identify aromatase inhibitors - cell viability counter screen (AID 743084);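 also: cells stimulated with testosterone during compound exposure; nearly all actives have a fitted effect of over 55% in size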
Conditions: MCF-7 aro ERE viability, CellTiter-Fluor, 24 h; series mostly up to 70.3 µM; activity change, negative = cytotoxicity: at the top concentration
Potency is read from the fitted curve at half-maximal effect.

Compound | Potency | activity change, negative = cytotoxicity
CCN(CC)CCNC(=O)c1ccc(N)cc1 | inactive | 
CC(=O)OC/C=C(\C)CCC=C(C)C | inactive | 
OCCOCCOCCOCCOCCO | inactive | 
COc1c2ccoc2cc2oc(=O)ccc12 | inactive | 
CO[Si](CCCNCCN)(OC)OC | inactive | 
CCCOCC(C)O (stereo not drawn) | inactive | 
O=Cc1ccc(CO)o1 | inactive | 
COc1ccc2cc3[n+](cc2c1OC)CCc1cc2c(cc1-3)OCO2 | inactive and 48.9 µM (active) | 
OC1CCCCC1 | inactive | 
CC(O)CNCC(C)O (stereo not drawn) | inactive | 
O=[N+]([O-])c1cc(C(F)(F)F)ccc1Cl | inactive | 
CC(C)=CCC/C(C)=C/C=O | inactive | 
CCCCCC(C)=O | inactive | 
CCCCCCCCCCCCCC(=O)O | inactive | 
CCCN(CCC)C(=O)SCC | inactive | 
NC1CCCCC1N (stereo not drawn) | inactive | 
O=[N+]([O-])c1ccccc1C(F)(F)F | inactive | 
O=C(O)C1=NN(c2ccc(S(=O)(=O)O)cc2)C(=O)C1 | inactive | 
Cc1cc(C)c(O)c(C)c1 | inactive | 
O=c1n(CCCN2CCN(c3cccc(Cl)c3)CC2)nc2ccccn12 | inactive | 
CN=C(NC#N)NCCSCc1nc[nH]c1C | inactive | 
COCN(COC)c1nc(N(COC)COC)nc(N(COC)COC)n1 | inactive | 
CCCCC(CC)COC(=O)c1ccc(C(=O)OCC(CC)CCCC)cc1 (stereo not drawn) |  | 10.8% (inactive)
OC[C@H]1O[C@@H](Oc2ccc(O)cc2)[C@H](O)[C@@H](O)[C@@H]1O | inactive | 
CC(C)c1ccc(C(C)C)cc1 | inactive | 
CC(CN1c2ccccc2Sc2ccccc21)N(C)C (stereo not drawn) | inactive | 
CCc1cccc(CC)c1N | inactive | 
Clc1cccc(Cl)c1NC1=NCCN1 |  | 5.11% (inactive)
